Screening results deposited in PubChem BioAssay by National Center for Advancing Translational Sciences (NCATS).
CtBP-E1A inh = CtBP/E1A binding inhibition | activity change, % (no concentration beside the values) | AID 651724 | AlphaScreen GST-E1A/His-CtBP binding, 1536-well; hits give low values | actives 0.49% (n = 340,000); in the data active means activity change below about -65%; inconclusive means mostly about -30% to -63%; further: on the % scale 0 is the no-effect control and ±100 the full control effect
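Homogeneous bead-based format: GST-tagged E1A captured on glutathione donor beads, His-tagged CtBP on nickel acceptor beads; compounds precede bead addition by 2 h at 37 °C.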
JMJD2A Tudor inh = inhibitors of human JMJD2A Tudor domain | O75164 | AlphaScreen JMJD2A-Tudor / H3K4me3 peptide binding | Potency, µM (top dose mostly 114 µM), for the others: top-dose activity change, negative = inhibition, actives largely listed as inhibitors | actives 4.4% (n = 390,000) | AID 504339; further: potency means the concentration at half of the fitted maximal effect; on the % scale 0 is the no-effect control and ±100 the full control effect; nearly all actives have a fitted effect of over 50% in size
G9a inh = G9a (human) methyltransferase inhibition; Q96KQ7; G9a H3K9 monomethylation, AlphaScreen, 2 h; Potency, µM (series often up to 102 µM), without a hit: at the highest dose activity, negative = inhibition, usual class: inhibitors; actives 8.8% (n = 350,000); AID 504332; further: potency means the concentration at half of the fitted maximal effect; on the % scale 0 is the no-effect control and ±100 the full control effect; nearly all actives have a fitted effect of over 75% in size
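Step 1: enzyme (final 20 nM) with compound, 15 min RT. Step 2: substrate peptide 500 nM and SAM 20 uM, 2 h RT. Step 3: anti-H3K9me1 antibody and AlphaScreen beads, 10 min, then plate read.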
HP1b chromo inh = inhibitors of HP1-beta chromodomain binding to methylated histone tails | P83916 | AlphaScreen HP1-beta / biotin-H3K9me3 peptide binding | Potency, µM (top dose mostly 114 µM), for the others: top-dose activity change, negative = inhibition, actives largely listed as inhibitors | actives 0.56% (n = 390,000) | AID 540317; further: potency means the concentration at half of the fitted maximal effect; nearly all actives have a fitted effect of over 70% in size
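HP1-beta protein (50 nM final) preincubated 30 min at room temperature with biotinylated H3(1-18)K9me3 peptide (50 nM) in PBS pH 7.4, 0.01% Tween-20, then compound added for 30 min. AlphaScreen streptavidin donor/nickel chelate acceptor beads (10 ug/mL final), 30 min dark, luminescence read.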
BAZ2B block = BAZ2B (human) inhibition | Q9UIF8 | AlphaScreen BAZ2B-H3K14Ac peptide displacement | Potency, µM (highest dose often 114 µM), for the others: at the top dose activity change, negative = inhibition, actives largely listed as inhibitors | actives 4.4% (n = 360,000); further: potency means the concentration at half of the fitted maximal effect; on the % scale 0 is the no-effect control and ±100 the full control effect; nearly all actives have a fitted effect of over 60% in size
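Multi-concentration screen (max 110 uM) measuring displacement of acetylated histone H3 peptide from BAZ2B by AlphaScreen, using 50 nM protein, 50 nM peptide and 10 ug/mL streptavidin donor plus Ni-chelate acceptor beads.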
Six1-Eya2 inh = Six1/Eya2 interaction inhibition | AID 651725 | actives 0.56% (n = 360,000) | activity change, % (concentration not given with the values) | Q15475+O00167 | AlphaScreen GST-Six1/His-Eya2 binding, biochemical; hits give low values; in the data active means activity change below about -65%; inconclusive means mostly about -30% to -63%; further: on the % scale 0 is the no-effect control and ±100 the full control effect
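AlphaScreen luminescence read after one hour at 37 °C in darkness. Pin-transferred compounds met GST-Six1 and His-Eya2 protein (5X stock 250 nM/500 nM) plus glutathione donor and Ni-chelate acceptor beads (5X, 50 ug/mL).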
Numbers without * were called inactive; ? = inconclusive; . = no result shown; ! = not active in a repeat; [ ] = another dose, or the depositor's remark. A selection: hits, their analogues and other compounds. The true share with any hit is near 10%. Unless noted, the call rests on the fitted dose curve; in most records, active means well fitted inhibition curve with a large enough effect; inconclusive means small, poorly fitted or top-dose-only effect; inactive means no such curve, though single readings can be large or run the other way.

SMILES	CtBP-E1A inh	JMJD2A Tudor inh	G9a inh	HP1b chromo inh	BAZ2B block	Six1-Eya2 inh
CCCN1C(=O)C(=O)c2cc(C)ccc21	3	-9%	.	30%	.	-3
O=C(O)c1nc2ccccc2nc1C(=O)O	-3	20µM*	?	-20%	79µM*	3
CCn1c(-c2ccc(S(=O)(=O)N3CCOCC3)cc2)csc1=Nc1ccc(C)c(Cl)c1	.	-16%	3%[12.7 µM]	-1%	-6%	.
O=C(CSc1nnnn1C1CCCCC1)N1CCCC1	-3	-5%	-3%	9%	13%	9
O=C(OCC#CCSc1nnc(-c2ccccc2F)o1)c1ccc(F)cc1	.	70%	.	.	.	.
CCOC(=O)c1cnc2nc(C)nn2c1N	0	-8%	28µM*	29%	-34%	11
CN1CCN(C(=O)/C(=C/c2cn(S(=O)(=O)N(C)C)c3ccccc23)NC(=O)c2ccccc2)CC1	-3	-20%	3%	10%	-19%	-4
O=C(CC(Nc1ccccc1Cl)C(=O)OCC(=O)c1cccs1)c1ccccc1 (centres undefined)	8	-8%	10µM*	51%	-4%	0
Cc1ccc2c(CC(=O)Nc3c(C(=O)c4ccc(F)cc4)oc4ccccc34)coc2c1	.	-6%	5%[59 µM]	58%	-4%	.
COc1cccc(CN2CCNC(=O)C2CC(=O)NCCCC2CCCC2)c1OC (centres undefined)	4	-7%	?	32%	-19%	0
O=C(Nc1ccccc1N1CCCCC1)c1ccc([N+](=O)[O-])o1	3	?	11µM*	45µM*	11µM*	?
CC(C)C[C@H](NC(=O)c1[nH]cnc1C(=O)N[C@@H](Cc1ccccc1)C(=O)OCc1ccccc1)C(=O)OCc1ccccc1	-1	?	.	36%	-2%	-4
CCCn1c(=O)c2[nH]c(-c3ccccc3)nc2n(CCC)c1=O	.	.	26%[59 µM]	.	.	.
COc1ccc(-c2nc(C#N)c(NCc3ccc(C)cc3)o2)cc1OC	-5	-8%	-25%[59 µM]	27%	-7%	-18
CC(CNC(=O)c1ccc2nc(Cc3ccccc3)oc2c1)c1ccccc1 (centres undefined)	.	-10%	14%[59 µM]	8%[57 µM]	1%	.
CCCn1c(C)nc2cc(Cl)c(N3CCN(c4nc(-c5ccc(C)cc5)cs4)CC3)cc21	-5	-31%	.	-4%	-4%	-10
CSC1=NSC2=NC(=O)/C(=C/c3coc4ccccc4c3=O)C(=N)N12	-25	-32%	?	58%	-31%	-27
Cn1cc(Cl)c(-c2n[nH]c(=S)n2-c2ccccc2)n1	-1	6.3µM*	8.9µM*	36%	-1%	-4
COc1ccc(NC(=O)C(C)Sc2ccccc2)cc1 (centres undefined)	4	-1%	45µM*	23%	-10%	3
CC/C(=N\NC(=S)Nc1ccc(OC)cc1)c1ccc(OC(F)F)cc1	-22	?	40µM*	?	?	-23
COC(=O)c1cccc(S(=O)(=O)N2CCOCC2)c1	6	-5%	-8%[12.7 µM]	40%	10%	0
O=C(CCc1ccccc1)NCC(=O)N/N=C/c1ccc(O)cc1O	.	-11%	8%	35%	2%	-66*
COc1ccc(C(CCN2CCCC(C)C2)c2c(OC)cc(OC)c3c2OC(=O)CC3c2cc(OC)c(OC)c(OC)c2)cc1 (centres undefined)	-6	-21%	-6%[59 µM]	7%	-24%	-6
N#Cc1nc(Cc2cccc3ccccc23)oc1NCCCN1CCOCC1	-27	-33%	50µM*	-10%	?	-8
CC(C)(C)[C@H]1C=C(C(N)=O)O[C@@H](OCc2ccc(CO)cc2)C1	-2	3%	25%[59 µM]	36%	-1%	1
SMILES	CtBP-E1A inh	JMJD2A Tudor inh	G9a inh	HP1b chromo inh	BAZ2B block	Six1-Eya2 inh
COc1ccc(-c2nc3cnc(Oc4ccccc4)nc3n(C3CC3)c2=O)cc1	.	.	2%[12.7 µM]	.	.	.
c1coc(CNc2nc(-c3cccs3)nc3ccccc23)c1	.	-30%	.	.	.	.
O=S(=O)(c1ccc(-c2n[nH]c(=S)o2)cc1)N1CCCC1	-2	-11%	35µM*	3%	-15%	-2
COc1ccc(-c2n[nH]c(=S)n2-c2ccc(C)cc2)cc1	0	?	0.89µM*	-3%	-15%	-4
C#CCOCCOCCOCCNc1nc(N2CCOCC2)nc(N2CCN(C(=O)[C@H](Cc3ccc(O)cc3)n3cc([C@@H](N)C(C)CC)nn3)CC2)n1 (some centres undefined)	-25	?	?	7%	-30%	2
CCC1(c2ccc(F)cc2)NC(=O)N(CC(=O)Nc2ccccc2C)C1=O (centres undefined)	0	71µM*	-7%	6%	-5%	-18
O=C(CCN1C(=O)/C(=C\C=C\c2ccccc2)SC1=S)Nc1ccccc1C(=O)O	-1	45µM*	73%	?	-11%	-5
CN(C)CCCN(C(=O)COc1ccccc1)c1nc2cc3c(cc2s1)OCO3	-1	-15%	50µM*	9%	-33%	-9
CCOc1ccc2c(c1)C(C)=CC(C)(C)N2	2	?	8.9µM*!	-7%	50µM*	1
COC(=O)C1Cc2c([nH]c3ccccc23)CN1 (centres undefined)	-7	-29%	40µM*	23%	-32%	1
CC(=O)Nc1ccc(NC(=O)C(NS(=O)(=O)c2cccc3nsnc23)C(C)C)cc1 (centres undefined)	0	-14%	-49%	18%	-20%	2
Cc1ccc(C(=O)NCCCN2CCOCC2)o1	5	-1%	5%[59 µM]	24%	-1%	0
CCOC(=O)N1CCN(S(=O)(=O)c2ccc(C(=O)N(CCN(C)C)c3nc4ccc(CC)cc4s3)cc2)CC1	-8	?	50µM*	-1%	?	-2
COc1cc(-c2coc3c(C(=O)NCc4cccc(Cl)c4)cccc23)ccc1O	-16	.	.	.	.	-19
CC(C)C(=O)N[C@@H]1c2ccccc2CC[C@@H]1O	-11	-5%	.	26%	.	-17
CC(O)(c1ccc(F)c(F)c1)c1nc(-c2cc3ccccc3o2)cs1 (centres undefined)	4	.	.	.	.	4
COC(=O)c1nn(-c2ccc(OC)cc2)c(=O)c2c(N)sc(C)c12	-24	?	10µM*	?	?	-26
O=C(O)/C=C/C(=O)Nc1ccccc1SC(F)(F)F	-11	-19%	8.9µM*	27%	1%	3
CCOc1ccc(NC(=O)Nc2nnc(N3CCCCC3C)s2)cc1 (centres undefined)	.	-20%	-49%[59 µM]	36%	?	.
CSc1nc2sc3c(c2c(=O)n1-c1ccccc1C)CCCC3	.	-13%	-25%[59 µM]	32%	-3%	.
Cc1ccc2c(c1)C(=O)C(=O)N2CCOc1ccccc1	2	?	45µM*	?	?	-1
CSc1cccc(NC(=O)c2nnn(CC(=O)Nc3cc(C)cc(C)c3)c2N)c1	3	14µM*	6%[59 µM]	13%	-16%	-1
Cc1ccc(Cl)cc1NC(=O)Cn1c(=O)c(CNc2ccccc2)cc2cc3c(cc21)OCCO3	.	-29%	7.9µM*	6%	-22%	.
